Hits are enriched below; roughly 9.3% of the tested compounds scored in any of these assays.
HCMV inh = blocks human cytomegalovirus replication; HFF cells, HCMV-luciferase reporter, 72 h; stronger effect = lower value; activity change, negative = inhibition, % at 57.5 µM; actives 4.5% (n = 410,000); AID 1259415; in the data active = activity change below about -60%; inconclusive = no clear call, values can overlap the other calls; inactive = above about -39%
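HFF cells seeded 16 h at 37C, treated with compounds, infected with luciferase-reporter HCMV at MOI 1 PFU/cell; luciferase read at 72 h post infection, normalized to buffer-only and Salinomycin controls.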
Vaccinia Venus = inhibitors of vaccinia virus (Venus reporter); Vaccinia virus Venus reporter expression, fluorescence; Potency, µM (top dose mostly 36.5 µM), without a hit: at the top dose activity change, negative = inhibition, hits mostly inhibitors; actives 0.46% (n = 330,000); AID 720580; calls by dose curve; tested in A549 cells; also: potency is read from the fitted curve at half-maximal effect; nearly all actives have a fitted effect of over 30% in size
Vaccinia mCherry = inhibitors of vaccinia virus infection (mCherry reporter signal). Potency, µM (highest dose often 36.5 µM), without a hit: top-dose activity change, negative = inhibition, most hits filed as inhibitors. AID 720579. Vaccinia virus mCherry reporter infection, fluorescence. actives 0.63% (n = 310,000); calls by dose curve; tested in A549 cells; also: potency is read from the fitted curve at half-maximal effect; nearly all actives have a fitted effect of over 35% in size
Sm TGR block = S. mansoni TGR enzyme inhibition | Q962Y6 | Potency, µM (highest dose often 114 µM), for inactives: at the highest dose activity change, negative = inhibition, usual class: inhibitors | AID 485364 | purified TGR, DTNB reduction, TNB absorbance 405 nm | actives 3% (n = 360,000); also: potency is read from the fitted curve at half-maximal effect; nearly all actives have a fitted effect of over 60% in size
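Kinetic colorimetric format: TGR-catalysed, NADPH-driven DTNB reduction monitored via TNB absorbance. Enzyme dispensed at 20 nM; compound exposure 15 min at room temperature before reaction start.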
HCV inh = inhibitors of hepatitis C virus infection | Huh7.5.1 HCVcc-Cre infection, luciferase reporter, 44 h | actives 3.4% (n = 340,000) | Potency, µM (top dose mostly 41.8 µM), inactives show at the highest dose activity change, negative = inhibition, most hits filed as inhibitors; also: potency is read from the fitted curve at half-maximal effect
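Cells (1,000/well) were plated 4 h before compound, then infected with HCVcc-Cre virus (~0.5 moi). After 44 h further culture, infection was read as luciferase luminescence following a 15 min substrate incubation at room temperature.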
FMDV antiviral = antivirals against foot and mouth disease virus; AID 1159524; Potency, µM (doses to about 57.9 µM), for inactives: at the highest dose activity change, negative = inhibition, usual class: inhibitors; actives 1.2% (n = 410,000); FMDV antiviral cell-based qHTS; calls by dose curve; tested in HEK293T cells; also: read-out not given here; potency is read from the fitted curve at half-maximal effect; nearly all actives have a fitted effect of over 45% in size
* = called active by the depositor; [ ] = another dose, or the depositor's remark. Unless noted, calls follow the shape of the dose curve; as a rule, active = well fitted curve in the direction sought with a large enough effect; inconclusive = small, poorly fitted or top-dose-only effect, or another doubt; inactive = no such curve, though single readings can be large; an effect the other way counts as inactive or inconclusive. % is scaled to controls: 0 for no effect and ±100 for the full control effect.

For CCn1c(SCC(=O)Nc2nc3ccc(OC)cc3s2)nc2c1c(=O)n(C)c(=O)n2C the results were HCMV inh 7, Sm TGR block -28%, HCV inh 4µM* and FMDV antiviral inconclusive.
For CC(C)C[C@@H](CN1CCCC1CN1C(=S)NC[C@@H]1Cc1ccccc1)N1C[C@H](Cc2ccccc2)N(CC2CCCCC2)C1=S (some centres not stated) the results were HCMV inh -10, Vaccinia Venus -3%, Vaccinia mCherry -6% and FMDV antiviral -16%.
`CC/C(=N/Nc1cccc(C)c1)c1cnnc(SC)n1` gave HCMV inh -68*, Vaccinia Venus -29%, Vaccinia mCherry inconclusive, Sm TGR block 2%, HCV inh 10µM* and FMDV antiviral inconclusive.
For COc1cccc(CN2CCNC(=O)C2CC(=O)NCCCN2CCCC2=O)c1 (configuration not stated) the results were HCMV inh -23, Sm TGR block 18µM*, HCV inh 28% and FMDV antiviral -6%.
Screening CCN(C(=O)COc1ncnc2scc(-c3ccc(F)cc3)c12)C1CCS(=O)(=O)C1 (configuration not stated) returned HCMV inh -17, Vaccinia Venus -10%, Vaccinia mCherry -14%, Sm TGR block 8%, HCV inh 2% and FMDV antiviral 8%.
For COc1ccc2oc(=N)c(C(=O)Nc3ccc(F)cc3)cc2c1 the results were HCMV inh -62*, Vaccinia Venus -1%, Vaccinia mCherry inconclusive, Sm TGR block 2%, HCV inh 8% and FMDV antiviral 22%.
Screening c1ccc(C[n+]2c(-c3ccccc3)csc2Nc2ccccc2)cc1 returned HCMV inh 2, Vaccinia Venus -7%, Vaccinia mCherry inactive, Sm TGR block -1%, HCV inh inconclusive and FMDV antiviral -27%.
For CC1Cc2cc(S(=O)(=O)N3CCN(c4cccc(Cl)c4)CC3)ccc2N1C(=O)C1CC1 (configuration not stated) the results were HCMV inh -26, Vaccinia Venus -13%, Vaccinia mCherry inactive, Sm TGR block 0%, HCV inh inconclusive and FMDV antiviral -7%.
CCOC(=O)c1sc(=S)n(-c2ccccc2)c1NC(C)=O was read as HCMV inh 30, Vaccinia Venus -3%[7.34 µM], Vaccinia mCherry -1%[7.34 µM], Sm TGR block 45µM*, HCV inh 9% and FMDV antiviral 9%.
Cc1cc(N2CCN(C)CC2)nc2ccc(NC(=S)NCCC(C)C)cc12 was read as HCMV inh inconclusive, Sm TGR block inconclusive, HCV inh inconclusive and FMDV antiviral 6%.
Screening Cc1sc2nc(SCC(=O)NCc3ccco3)n(C)c(=O)c2c1C returned HCMV inh inconclusive, Vaccinia Venus -15%, Sm TGR block -7%, HCV inh inconclusive and FMDV antiviral inconclusive.
`COc1ccc(NC(=O)Cc2coc3cc(C)c(C(C)C)cc23)cc1S(=O)(=O)N1CCOCC1` gave HCMV inh -67*, Vaccinia Venus inconclusive, Vaccinia mCherry inconclusive, Sm TGR block -31%, HCV inh 7.1µM* and FMDV antiviral 0%.
`CCn1c(SCC(=O)N2CCCc3ccccc32)nnc1-c1ccco1` gave HCMV inh inconclusive, Vaccinia Venus -27%, Vaccinia mCherry inactive, Sm TGR block inconclusive, HCV inh 13% and FMDV antiviral -7%.
For COc1cc(SC)ccc1C(=O)Nc1ccc2c(c1)CCN2S(C)(=O)=O the results were HCMV inh -18, Vaccinia Venus -20%, Vaccinia mCherry -11%, Sm TGR block 8% and HCV inh inconclusive.
Screening O=C(NCCCN1CCN(c2ccccc2F)CC1)c1ccc2nc(Cc3ccccc3)oc2c1 returned HCMV inh -3, Vaccinia Venus -29%, Vaccinia mCherry -25%, Sm TGR block 0% and FMDV antiviral inconclusive.
Screening CC(C)CCN(Cc1ccco1)S(=O)(=O)c1ccc(-c2ccc(=O)[nH]n2)s1 returned HCMV inh 0, Vaccinia Venus -26%, Vaccinia mCherry -20%, Sm TGR block -24%, HCV inh inconclusive and FMDV antiviral -2%.
For COc1cccc([C@@H]2Oc3ccc(OC)cc3C(=O)[C@H]2O)c1 the results were Vaccinia Venus inconclusive, Vaccinia mCherry inconclusive, Sm TGR block 2%, HCV inh inconclusive and FMDV antiviral 45%.
`CCC1(C)Cc2c(sc3c2c2ncnn2c2nnc(SCC(=O)NCc4ccco4)n32)CO1` (configuration not stated) gave HCMV inh -23, Vaccinia Venus inconclusive, Sm TGR block 45µM*, HCV inh inconclusive and FMDV antiviral -24%.
For COc1ccc(C2c3c(-c4ccccc4O)n[nH]c3C(=O)N2CCc2ccccc2)cc1 (configuration not stated) the results were HCMV inh -67*, Vaccinia Venus -7%[7.34 µM], Vaccinia mCherry -3%[7.34 µM], Sm TGR block 7% and FMDV antiviral -25%.
For O=C(OCc1nc2scc(-c3ccccc3)c2c(=O)[nH]1)c1cc([N+](=O)[O-])ccc1Cl the results were HCMV inh -24, Vaccinia Venus -8%, Vaccinia mCherry -15%, Sm TGR block -4%, HCV inh 0% and FMDV antiviral 40µM*.
CN(C)C(=O)c1cccc(-c2cccc(-c3nc(C(=O)NCc4ccccc4)cc4c3[C@@H](CCO)N(S(=O)C(C)(C)C)C4)c2)c1 (some centres not stated) was read as HCMV inh -61*, Vaccinia Venus -11%, Vaccinia mCherry 11% and FMDV antiviral -16%.
Screening COc1ccccc1N1CCN(S(=O)(=O)c2c(C)sc3ncn(CC(=O)Nc4ccccc4F)c(=O)c23)CC1 returned HCMV inh 0, Vaccinia Venus -17%, Vaccinia mCherry -18%, Sm TGR block 2% and FMDV antiviral -18%.
`CCOc1ccc(-n2c(-c3ccc(Cl)cc3)c[n+]3c2SCC3)cc1` gave HCMV inh inconclusive, Vaccinia Venus -7%, Vaccinia mCherry inactive, Sm TGR block 7%, HCV inh -25% and FMDV antiviral inconclusive.
Screening C=CCNC1=C(Cl)C(=O)N(c2cccc(Cl)c2Cl)C1=O returned HCMV inh 55, Vaccinia Venus -11%, Sm TGR block -24%, HCV inh 9% and FMDV antiviral -14%.
Cc1ccc(/C=N/NC(=O)CSc2nc3ccccc3c(=O)n2-c2ccccc2C)s1 was read as HCMV inh -69*, Vaccinia Venus -14%, Vaccinia mCherry -23%, Sm TGR block 3%, HCV inh inconclusive and FMDV antiviral -8%.
For COc1cc(NC(=O)Nc2ccccc2OC)c(OC)cc1NC(=O)CN1CCCCC1 the results were HCMV inh -26, Vaccinia Venus -26%, Sm TGR block -22%, HCV inh 2.2µM* and FMDV antiviral -6%.
Screening COc1ccc(CCn2cnn3c(=O)c4ccccc4nc3c2=O)cc1OC returned HCMV inh -3.
Screening O=C(O)/C=C/C(=O)N1N=C(c2ccco2)CC1c1ccco1 (configuration not stated) returned HCMV inh 12, Vaccinia Venus -1%, Vaccinia mCherry -6%, Sm TGR block inconclusive, HCV inh 21% and FMDV antiviral -10%.

Screens as filed in PubChem BioAssay.
